From PubChem BioAssay AID623901 (Broad Institute, 2012)
Screen size: about 340,000 compounds; about 470 (0.14%) were called active.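 The calls were made as follows: active = mean activation of 30% or more, with every replicate also reaching 30%; inconclusive = mean activation of 30% or more but some replicate falls short; inactive = the rest.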 This excerpt belongs to a sample that is enriched for actives.

experiment: small molecules raising miR-122 sensor signal – cell-based, Huh7 psiCHECK-miR122, Renilla luciferase, single point, primary screen (AID 623901); conditions: 48 h, at 12.5 µM, hits give high values;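 also: 0% = median of neutral control wells and 100% = median of positive control wells; higher luciferase signal means stronger suppression of miR-122 activity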

Compound	activation
C[C@H]1CN([C@@H](C)CO)C(=O)c2cc(-c3ccccc3F)cnc2O[C@@H]1CN(C)C(=O)C1CCCCC1	4.49% (inactive)
CO[C@@H]1CN(C)C(=O)c2ccc(NC(=O)C3CCC3)cc2OC[C@H](C)NC[C@H]1C	1.3% (inactive)
CCCOC(=O)c1[nH]c2c(c1C)C(=O)CC(c1cccs1)C2 (stereo not drawn)	-94% (inactive)
O=C(NC(Nc1nc2ccc([N+](=O)[O-])cc2s1)(C(F)(F)F)C(F)(F)F)c1ccccc1	45.7% (active)
C=CCNC(=O)c1ccccc1NC(=O)c1ccc(Cl)c(S(=O)(=O)Nc2cccc(C)c2C)c1	-155% (inactive)
C[C@@H]1CN([C@H](C)CO)S(=O)(=O)c2ccc(C#Cc3ccccc3F)cc2O[C@@H]1CN(C)C(=O)c1ccc2c(c1)OCO2	48.9% (active)
CCCNC(=O)N(C)C[C@@H]1Oc2ncc(C#Cc3ccccc3F)cc2C(=O)N([C@@H](C)CO)C[C@H]1C	13.1% (inactive)
COc1ccc(F)cc1S(=O)(=O)Nc1ccc2c(c1)OCO2	-99.7% (inactive)
COCC(=O)N(C)C[C@H]1Oc2cc(Br)ccc2S(=O)(=O)N([C@H](C)CO)C[C@H]1C	-1.48% (inactive)
O=C(CN1CCOCC1)Nc1cc(Cl)ccc1Cl	-101% (inactive)
CNC[C@@H]1Oc2cc(C#CCC3CCCC3)ccc2S(=O)(=O)N([C@H](C)CO)C[C@H]1C	14.9% (inactive)
COc1ccccc1C#Cc1ccc2c(c1)O[C@@H](CN(C)Cc1cncnc1)[C@H](C)CN([C@@H](C)CO)S2(=O)=O	8.43% (inactive)
CCCC#Cc1ccc2c(c1)O[C@@H](CN(C)C(=O)c1cccnc1)[C@H](C)CN([C@H](C)CO)S2(=O)=O	-14.9% (inactive)
C[C@@H]1CN([C@H](C)CO)C(=O)c2cc(-c3cccc(C(=O)N(C)C)c3)cnc2O[C@H]1CN(C)S(=O)(=O)c1ccc(F)cc1	-4.18% (inactive)
CCC(=O)N(C)C[C@@H]1Oc2ncc(C#Cc3cccnc3)cc2C(=O)N([C@@H](C)CO)C[C@@H]1C	-1.27% (inactive)
C[C@H]1CN([C@@H](C)CO)C(=O)c2cc(C3=CCCCC3)cnc2O[C@@H]1CN(C)C(=O)c1ccc(F)cc1	-3.28% (inactive)
COc1ccc(C(=O)N2C[C@@H]3[C@H](c4ccccc42)[C@H](CO)N3Cc2ccc3c(c2)OCO3)cc1	-247% (inactive)
CC1=C(C)CC(C(=O)NNC(=O)c2ccccc2O)C(C(=O)O)C1 (stereo not drawn)	-151% (inactive)
CCCNC(=O)N(C)C[C@@H]1Oc2cc(-c3ccccc3)ccc2S(=O)(=O)N([C@H](C)CO)C[C@H]1C	-13.1% (inactive)
C[C@H](CO)N1C[C@H](C)[C@@H](CN(C)C(=O)Cc2ccncc2)Oc2ncc(C#CCN(C)C)cc2C1=O	3.61% (inactive)
CCC(=O)N1C[C@@H](C)[C@@H](OC)CN(C)C(=O)c2ccc(NC(=O)C3CCCCC3)cc2OC[C@H]1C	-2.5% (inactive)
O=C(/C=C(O)/C=C/c1ccc(O)cc1)/C=C/c1ccc(O)cc1	-140% (inactive)

Compound	activation
Cn1cnc(CCNC(=O)C[C@@H]2CC[C@@H]3[C@H](COC[C@@H](O)CN3C(=O)Nc3ccccc3)O2)c1	4.36% (inactive)
C/C=C/c1ccc2c(c1)O[C@@H](CN(C)S(C)(=O)=O)[C@@H](C)CN([C@H](C)CO)S2(=O)=O	3.54% (inactive)
COCC#Cc1cnc2c(c1)C(=O)N([C@@H](C)CO)C[C@@H](C)[C@H](CN(C)C(=O)C1CCOCC1)O2	-0.849% (inactive)
C[C@H](CO)N1C[C@H](C)[C@H](CN(C)S(=O)(=O)c2ccccc2)Oc2ncc(-c3cccc(C(F)(F)F)c3)cc2C1=O	11.3% (inactive)
C[C@H]1CN([C@@H](C)CO)S(=O)(=O)c2ccc(C#CCN(C)C)cc2O[C@H]1CN(C)C(=O)CN(C)C	8.35% (inactive)
COCC#Cc1cnc2c(c1)C(=O)N([C@@H](C)CO)C[C@@H](C)[C@@H](CN(C)C(=O)Nc1ccccc1OC)O2	1.08% (inactive)
COCC#Cc1cnc2c(c1)C(=O)N([C@@H](C)CO)C[C@@H](C)[C@@H](CN(C)S(=O)(=O)c1cccc(OC)c1)O2	-3.48% (inactive)
CO[C@@H]1CN(C)C(=O)c2cc(NS(=O)(=O)CC(F)(F)F)ccc2OC[C@H](C)N(C)C[C@H]1C	-2.27% (inactive)
C[C@@H]1CN([C@H](C)CO)S(=O)(=O)c2ccc(C#CCC3CCCC3)cc2O[C@H]1CN(C)C(=O)CC1CC1	-0.08% (inactive)
C[C@H](O)C#Cc1ccc2c(c1)O[C@H](CN(C)Cc1cncnc1)[C@H](C)CN([C@@H](C)CO)S2(=O)=O	-0.322% (inactive)
CCOC(=O)c1c(C)[nH]c(C)c1S(=O)(=O)NCCCc1ccco1	-128% (inactive)
CCCC#Cc1ccc2c(c1)O[C@@H](CN(C)C(=O)CC)[C@H](C)CN([C@H](C)CO)S2(=O)=O	-21.9% (inactive)
CCCNC(=O)N(C)C[C@@H]1Oc2ncc(C#CC(C)C)cc2C(=O)N([C@H](C)CO)C[C@H]1C	10.4% (inactive)
C[C@H](CO)N1C[C@H](C)[C@@H](CN(C)C(=O)Cc2cccnc2)Oc2ncc(-c3ccncc3)cc2C1=O	-1.97% (inactive)
CCC(=O)N(C)C[C@@H]1Oc2ncc(C#C[C@H](C)O)cc2C(=O)N([C@@H](C)CO)C[C@@H]1C	-1.06% (inactive)
COc1ccc(C#Cc2ccc([C@H]3[C@@H](CO)N4CCCCN(C(=O)Nc5ccccc5)C[C@H]34)cc2)cc1	35.5% (active)
CCC(=O)Nc1ccc2c(c1)OC[C@H](C)N(C(=O)c1ccncc1)C[C@H](C)[C@H](OC)CN(C)C2=O	-2.72% (inactive)
CC(C)CC#Cc1cnc2c(c1)C(=O)N([C@H](C)CO)C[C@H](C)[C@H](CN(C)C(=O)Nc1ccccc1F)O2	4.61% (inactive)
Cc1ccc(S(=O)(=O)N(C)C[C@H]2Oc3ccc(NC(=O)CCC(F)(F)F)cc3C(=O)N([C@@H](C)CO)C[C@H]2C)cc1	-99.9% (inactive)
COc1ccc(OC)c(S(=O)(=O)Nc2cccc(-c3ccc4nncn4n3)c2)c1	-333% (inactive)
COCC(=O)N(C)C[C@@H]1Oc2cc(C#CC3CC3)ccc2S(=O)(=O)N([C@H](C)CO)C[C@H]1C	3.88% (inactive)
